DAX1 inh-1: DAX1 (NR0B1) inhibition, primary screen | HEK293T StAR-luciferase reporter, SF-1/DAX-1 repression relief | inhibition, % at 6.8 µM | 370,000 compounds, 1.1% hits;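 active means inhibition above the mean over all tested compounds plus 3 SD, cut at about 3.6% in these data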;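 further: higher inhibition means more luminescence from relief of DAX-1 repression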
hgDAF-12 ag: hgDAF-12 agonism, primary luciferase screen; HEK293 GAL4-hgDAF12 UAS-luciferase reporter, agonist luminescence; normalized to butyrate control; activation, % at 6.8 µM; 370,000 compounds, 1.8% hits; AID 687014;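 active means activation above a cutoff set at the mean of all screened compounds plus 3 SD, cut at about 10% in these data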
hcDAF-12 act: activates DAF-12 receptor from parasite H. contortus; AID 652067; 370,000 compounds, 1.4% hits; activation, % at 6.8 µM; HEK293 hcDAF-12 lit1-tk-luc reporter, luminescence; 0% DMSO, 100% Δ7-dafachronic acid;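 active means activation above the mean of all tested compounds plus 3 SD, cut at about 5.5% in these data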
ssDAF12 agonist: S. stercoralis DAF-12 activation, primary screen; AID 652126; activation, % at 6.8 µM; 370,000 compounds, 1% hits; HEK293 ssDAF-12/GRIP1 lit1-tk-luc reporter, luminescence; % of 3 µM dafachronic acid response;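 active means activation above the mean over all tested compounds plus 3 SD, cut at about 0.9% in these data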
DAX1 inh-2: inhibits human nuclear receptor DAX1; P51843; 340,000 compounds, 0.99% hits; inhibition, % at 6.75 µM; HEK293 Gal4-DAX1 luciferase reporter, luminescence;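 active means inhibition above the mean over all tested compounds plus 3 SD, cut at about 4.2% in these data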;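 further: inhibition shows as a rise in luminescence from relieved DAX1 repression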
Target sequence (P51843 207-470 limits assumed): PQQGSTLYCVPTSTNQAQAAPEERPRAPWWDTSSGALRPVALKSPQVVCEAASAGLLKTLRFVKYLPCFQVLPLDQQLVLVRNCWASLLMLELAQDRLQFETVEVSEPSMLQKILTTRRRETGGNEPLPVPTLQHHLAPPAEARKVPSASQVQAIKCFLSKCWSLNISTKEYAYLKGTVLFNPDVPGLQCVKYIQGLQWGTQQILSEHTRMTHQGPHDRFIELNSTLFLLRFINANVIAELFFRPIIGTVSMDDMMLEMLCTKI
Numbers stand for hits; – = inactive; · = no result given. A selection: hits, their analogues and other compounds. The true share with any hit is near 4.1%.

SMILES	DAX1 inh-1	hgDAF-12 ag	hcDAF-12 act	ssDAF12 agonist	DAX1 inh-2
CCOC(=O)N1C(=O)C[C@](Sc2ccc(OC)cc2)(C(=O)N2CCN(c3ncccn3)CC2)[C@H]1c1ccc(OC)cc1	–	–	–	–	·
Cc1cc(NC(=O)CSc2nc(C(C)C)nc3sc4c(c23)CCCC4)no1	–	–	–	1.3	–
COC(=O)c1cc(-c2cccc(OC(F)(F)F)c2)c(=O)n2c1CCC2	–	–	–	–	·
COc1ccc(CC(=O)Nc2cc3oc4ccccc4c3cc2OC)cc1	–	12	–	–	–
COc1cc2ccc(=O)oc2cc1O	–	–	–	–	5.1
O=C(Cc1ccccc1)Nc1nc2ccccc2[nH]1	–	–	–	–	–
COc1cccc(C(=O)OCCNC(=O)c2cccnc2)c1	–	–	–	–	–
COC(=O)[C@]12C[C@H](CC(=O)N3CCOCC3)C(=O)N(Cc3ccco3)C1=C[C@H](C(C)(C)C)O[C@@H]2C	–	–	–	–	·
COc1ccc(-c2cc3nc(C)cc(-c4ccc(OC)cc4)n3n2)cc1	–	–	–	–	–
O=C(NNC(=O)c1ccccc1Br)c1ccccc1Cl	–	–	–	–	5.5
CC1CCC2(CCC(=O)N2CCCO)CC1 (configuration not stated)	–	–	–	–	·
Cc1cccc(N/N=C2/COC(C)(C)CC2=O)c1	–	13.1	–	–	–
Cc1c(CC(=O)NCCCC(=O)O)c(=O)oc2c(C)c3oc4c(c3cc12)CCCC4	–	–	–	–	4.9
COCCNC(=O)CN(C(=O)CCC(=O)Nc1ccccn1)c1ccc(OC)cc1	–	–	–	–	5.0
CC[C@@H](OP(=O)(O)[C@@H](C)N)C(=O)O	–	–	–	–	·
CN(C)c1ccc(-c2csc(C(C)(O)c3ccccc3)n2)cc1 (configuration not stated)	–	–	–	–	·
CC(Sc1nc2c(cc1C#N)CCCCC2)C(=O)O (configuration not stated)	–	–	–	–	·
O=S(=O)(/N=C(/Nc1nc2ccccc2s1)c1ccccc1)c1ccc(F)cc1	4.4	11	–	0.9	6.4
O=C(NC(=S)Nc1ccc([N+](=O)[O-])cc1O)C1CCCCC1	–	–	–	–	–
CCc1ccc(OCC(=O)Nc2nnc(-c3ccco3)s2)cc1	4.4	–	–	–	–
Cc1cccc(N2C(=O)c3cccc(Oc4ccc(Cl)cc4)c3C2=O)c1	–	–	–	–	5.2
C#CCSc1nnc(-c2ccc(O)cc2)o1	–	11	–	–	–
O=C(COc1ccccc1[N+](=O)[O-])Nc1cccnc1	–	–	–	–	–
Fc1ccc(CSc2nncn2NCc2ccccc2)cc1	–	–	–	–	6.9
Cc1cc(NC(=O)CC(C)(C)C)nc2c1c(=O)oc1ccccc12	–	–	6.3	–	–
SMILES	DAX1 inh-1	hgDAF-12 ag	hcDAF-12 act	ssDAF12 agonist	DAX1 inh-2
O=C1CN(c2ccccc2)C(=S)N1C(=O)c1ccc(Br)cc1	–	14	–	–	7.7
Nc1nc2cc3c(cc2cc1C(=O)NCCc1c[nH]c2ccccc12)OCO3	–	–	–	–	·
Cc1cccc(NC(=O)CSc2nc3c([nH]c4ccccc43)c(=O)n2C)c1	–	–	6.0	–	–
O=C(O)c1cc(=O)c2ccccc2[nH]1	–	–	6.4	1.5	–
Cc1nn(C)cc1/C=C/C(=O)c1cccs1	–	12	–	–	5.2
O=C(c1cc2cc(F)ccc2[nH]1)N1CCC(Cc2ccccc2)CC1	–	–	–	0.9	–
CCOc1ccc(CO[C@@H]2O[C@H](CO)[C@@H](O)[C@H](O)[C@H]2NC(C)=O)cc1OC	–	–	–	–	–
O=C(CSc1nnc(NC2CCCCC2)s1)N1CCOCC1	4.1	–	–	–	–
COc1ccc(NC(=O)CCCn2c(=O)oc3ccccc32)cc1Cl	–	–	6.4	–	–
Cc1sc(N=Nc2ccc(N(C)C)cc2)[n+]([O-])c1C	3.7	–	–	–	–
COc1ccc(NC(=O)/C(C#N)=C\c2ccc(N3CCOCC3)o2)cc1	–	12.8	–	–	–
COc1cc(Cl)ccc1OCc1cc(C(=O)NCc2cc(C(C)C)no2)no1	4.1	–	–	–	–
Cn1c(=O)c2c(nc(NCC(O)CO)n2CCc2ccccc2)n(C)c1=O (configuration not stated)	–	–	–	–	5.4
COc1ccccc1Nc1nc(-c2cccnc2)cs1	–	12	–	1.2	–
COC(=O)c1cccc(C(=O)N2CCCC(C(=O)c3cccc(OC(C)C)c3)C2)c1 (configuration not stated)	–	–	5.8	–	–
O=C(NNC(=O)c1cc2ccccc2o1)c1ccc(F)cc1	–	–	–	–	–
CCCCN1C(=O)N2CCc3ccccc3C2CS1(=O)=O (configuration not stated)	–	–	–	–	·
CN(C(=O)COc1ccc(S(=O)(=O)N2CCOCC2)cc1[N+](=O)[O-])C1CCS(=O)(=O)C1 (configuration not stated)	–	–	–	–	–
CCN(c1ccccc1)S(=O)(=O)c1cccc(C(=O)Nc2cccc(C)n2)c1	–	–	–	–	–
O=C(Cc1ccc(Br)cc1)Nc1ccc(S(=O)(=O)N2CCCC2)cc1	–	–	–	–	–
Cc1cc(Cl)c2oc(C(=O)N(C)Cc3cc(C)[nH]n3)c(C)c2c1	–	–	–	–	–
O=C(C[n+]1cc(-c2ccc(Cl)cc2)n2c1CCC2)Nc1nc(-c2ccccc2)cs1	–	–	–	–	4.8
Cc1ccc(NC(=O)c2c(C)noc2C)cc1	–	–	–	–	–
CC(Cc1ccccn1)NC(=O)c1ccc(OC2CCN(CCc3ccccc3)CC2)cc1 (configuration not stated)	–	–	–	–	–
CC(C)CN1C(=O)[C@]2(CC(=O)N(C)C2c2ccccc2)c2cc(-n3cc(CN(C)C)nn3)ccc21 (some centres not stated)	–	–	–	–	·
SMILES	DAX1 inh-1	hgDAF-12 ag	hcDAF-12 act	ssDAF12 agonist	DAX1 inh-2
COc1cc2ccccc2cc1C(=O)Nc1cccnc1	–	–	–	–	–
O=C(CSc1nc2ccccc2c(=O)n1-c1ccc(Cl)cc1)NNC(=S)Nc1ccccc1	–	–	–	–	·
O=C(OCCN1CCN(C2CN(Cc3cn(Cc4ccccc4F)nn3)S(=O)(=O)C2)CC1)c1cc2ccccc2o1 (configuration not stated)	–	–	–	–	·
CC(C)CN1CCC(=O)N(CCOc2ccccc2)CC1	–	–	–	–	4.3
Cc1cccc(N=CC=C2OC(C)(C)C(C)(C)O2)c1	–	–	–	–	–
O=C1c2ccccc2C(c2nnnn2Cc2ccccc2)N1CCc1ccc(O)cc1 (configuration not stated)	–	–	–	–	·
O=C(Nc1ccccn1)c1ccccc1	3.9	–	–	–	–
O=S1(=O)CC(O)C(N(CCO)C(=S)Nc2ccccc2)C1 (configuration not stated)	–	–	–	–	5.3
Cc1cccc(CN2C(=O)c3ccccc3S(=O)(=O)c3ccc(C(=O)NCCCN4CCCC4)cc32)c1	–	–	–	–	–
Cc1ccc(-n2c(C)cc(C(=O)CSc3nnnn3C)c2C)cc1	–	12	–	–	–

Screening data deposited in PubChem BioAssay by The Scripps Research Institute Molecular Screening Center.
